HRas wt GTP – human HRas wildtype GTP binding, change in either direction. GTP binding activity, % at 10 µM. hit rate 0.14% among 190,000. GST-Ras wt beads, Bodipy-FL-GTP binding, flow cytometry; actives lie on both sides. P01112;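 active = GTP binding activity at least 20% away from the 100% baseline, either lowered as inhibitor or raised as activator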;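 note: 0% = unlabeled GTP competition control and 100% = no-compound control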
Target sequence (P01112 whole entry, looked up): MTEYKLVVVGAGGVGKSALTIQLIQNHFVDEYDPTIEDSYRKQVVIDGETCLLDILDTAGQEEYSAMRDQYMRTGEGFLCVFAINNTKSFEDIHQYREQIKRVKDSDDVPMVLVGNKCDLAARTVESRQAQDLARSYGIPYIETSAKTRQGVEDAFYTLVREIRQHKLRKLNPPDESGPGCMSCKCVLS
Rac1 mut GTP – human Rac1 activated mutant GTP binding change; P63000; GST-Rac1 activated beads, fluorescent GTP binding, flow cytometry; actives lie on both sides; 100% means binding = to untreated wells; percent activity (GTP binding), % at 10 µM; hit rate 0.11% among 190,000; AID 764;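 active = GTP binding at least 20 percentage points away from the 100% baseline, in either direction, so actives lie on both sides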
Rab2 wt GTP – changes GTP binding to wildtype dog Rab2A, up or down; P61105; GST-Rab2 wt beads, Bodipy-GTP binding, flow cytometry; GTP binding activity, % at 10 µM; hit rate 0.19% among 190,000;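 active = GTP binding activity at least 20 points away from 100%, either lowered or raised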;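 note: 0% = beads with excess unlabeled GTP and 100% = no-compound control corrected for plate trend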
Cdc42 wt – changes GTP binding to wildtype human Cdc42 | hit rate 0.2% among 190,000 | GST-Cdc42 beads, Bodipy-GTP binding, flow cytometry; actives lie on both sides | AID 761 | P60953 | percent activity (GTP binding), % at 10 µM;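 active = percent activity GTP binding at least 20 points away from the 100% baseline, either down as inhibitor or up as activator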;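 note: median bead fluorescence of bound Bodipy-FL-GTP at 100 nM; 0% = excess unlabeled GTP control and 100% = no compound control; below 100% means less GTP binding so inhibitor and above means activator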
Target sequence (P60953 whole entry, looked up): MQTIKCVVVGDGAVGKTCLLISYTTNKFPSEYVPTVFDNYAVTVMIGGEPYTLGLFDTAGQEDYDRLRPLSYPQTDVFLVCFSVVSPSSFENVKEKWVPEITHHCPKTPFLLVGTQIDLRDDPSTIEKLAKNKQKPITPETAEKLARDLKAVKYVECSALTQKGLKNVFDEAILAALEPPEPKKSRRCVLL
Rac1 wt GTP bind – alters GTP binding to wildtype human Rac1 | P63000 | GST-Rac1 beads, fluorescent GTP binding, flow cytometry; actives lie on both sides; 0 = cold GTP competed, 100 = untreated | GTP binding activity (% of control), % at 10 µM | hit rate 0.27% among 190,000;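 active = GTP binding activity at least 20 points away from the 100% control level, either lower or higher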
Rab7 wt modul – modulators of GTP binding to dog Rab7 wildtype GTPase. GST-Rab7 beads, fluorescent GTP binding, flow cytometry; actives lie on both sides; untreated = 100%, excess cold GTP = 0%. AID 758. GTP binding activity (percent of control), % at 10 µM. hit rate 0.055% among 190,000;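 active = fluorescent GTP binding to Rab7 beads changed by at least 20 points from the 100% baseline, either direction, mostly lower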;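 note: median green fluorescence of bound Bodipy-FL-GTP per Rab7 bead population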
* hit, by the source's call; . = not tested or not shown; [ ] = another dose, or the depositor's remark. A selection: hits, their analogues and other compounds. The true share with any hit is near 0.4%.

SMILES | HRas wt GTP | Rac1 mut GTP | Rab2 wt GTP | Cdc42 wt | Rac1 wt GTP bind | Rab7 wt modul
CN(c1ccc([N+](=O)[O-])cc1C(N)=O)C1CCCCC1 | 94 | 94 | 95 | 96 | 98 | 97
CS(=O)(=O)c1ccc(C(=O)OCc2nnc(-c3ccccc3)o2)cc1[N+](=O)[O-] | 87 | 74* | 85 | 76* | 89 | 100
O=C(OCCN1CCCCC1)c1cc2ccccc2o1 | 106 | 102 | 106 | 114 | 123*[activator] | 102
COc1ccc(F)cc1C(=O)C1CCCN(C(=O)c2ocnc2C)C1 (centres undefined) | 101 | 102 | 103 | 100 | 107 | 100
O=C(COc1cccc2ccccc12)N/N=C/c1ccncc1 | 96 | 93 | 93 | 95 | 96 | 97
Cc1ccccc1NC(=O)C1CCCN(S(=O)(=O)c2cccc3cccnc23)C1 (centres undefined) | 100 | 100 | 97 | 98 | 103 | 101
S=c1[nH]nc(-c2ccco2)n1-c1ccccc1Cl | 84 | 79* | 85 | 79* | 77* | 88
Cc1ccc(S(=O)(=O)ON=C2CCN(S(=O)(=O)c3ccccc3)CC2)cc1 | 97 | 97 | 97 | 95 | 97 | 99
Cc1ccc(CS(=O)(=O)c2ccccc2-c2nnc(-c3ccc(Cl)cc3)o2)cc1 | 80 | 90 | 86 | 93 | 93 | 77*
CCCCCCCCSc1nnc2[nH]c(=O)cc(N)n12 | 84 | . | . | 69* | . | .
S=C(Nc1ccc(Oc2ccc(NC(=S)NC3CCCCC3)cc2)cc1)NC1CCCCC1 | 101 | 99 | 101 | 104 | 106 | 98
Cc1ccc(NC(=S)N=Nc2c(O)[nH]c3ccccc23)cc1 | 87 | 89 | 84 | 86 | 84 | 87
Cn1c(C(=O)OCC(=O)NCc2ccco2)cc2sccc21 | 99 | 99 | 100 | 101 | 105 | 98
COc1cc([N+](=O)[O-])ccc1N=Nc1c(N)[nH]n(-c2ccccc2)c1=O | 85 | 83 | 80 | 78* | 81 | 87
Cc1cc(C(=O)Cn2nc(C(=O)O)c3ccccc3c2=O)c(C)n1-c1ccc(OC(F)F)cc1 | 82 | 83 | 80 | 79* | 90 | 90
Cc1ccc(C)c(N(CC(N)=O)S(C)(=O)=O)c1 | 74* | 71* | 72* | 75* | 67* | 78*
Cc1ccccc1C(=O)Nc1nnc(SC(C)C)s1 | 98 | 99 | 101 | 99 | 98 | 103
Cc1ccccc1Nc1n[nH]c(C)c1[N+](=O)[O-] | 97 | 100 | 99 | 98 | 99 | 98
O=C(NNC(=S)NCc1ccc(Cl)cc1)c1ccc(Br)o1 | 90 | 80 | 77* | 78* | 90 | 96
COc1ccc(N2CC(C(=O)OC(C)C(=O)c3ccccc3)CC2=O)cc1 (centres undefined) | 96 | 95 | 96 | 96 | 93 | 96
Cc1cc(C)n2nc(SCCOc3ccccc3)nc2n1 | 84 | 88 | 83 | 82 | 78* | 93
CNC(=S)N1CCN(c2nc3ccccc3s2)CC1 | 94 | 97 | 94 | 95 | 100 | 96
CCOc1cc(/C=N/NC(=O)C(C)Sc2ccccc2)ccc1O (centres undefined) | 89 | 90 | 88 | 86 | 78* | 92
Clc1cc(Cl)cc(C2=NCCC(c3ccccc3)O2)c1 (centres undefined) | 98 | 96 | 99 | 96 | 100 | 96
O=C(O)c1cc(C(=O)O)cc(-c2ccc(/C=c3/sc4nc5ccccc5n4c3=O)o2)c1 | 82 | 80 | 79* | 80 | 81 | 92
SMILES | HRas wt GTP | Rac1 mut GTP | Rab2 wt GTP | Cdc42 wt | Rac1 wt GTP bind | Rab7 wt modul
COc1c(C)cc(Br)cc1C(=O)O | 111 | 101 | 112 | 116 | 120*[activator] | 102
Cc1c(C(=O)N/N=C/c2ccc(O)c(Br)c2)sc(N)c1C#N | 80 | 92 | 79* | 89 | 76* | 93
O=C(Nc1ccc(S(=O)(=O)N2CCCc3ccccc32)cc1)C1CCCO1 (centres undefined) | 110 | 102 | 111 | 117 | 120*[activator] | 103
O=C(CCOc1ccccc1)Nc1nnc(-c2ccc3c(c2)OCCO3)o1 | 88 | 88 | 90 | 89 | 90 | 99
COc1cccc2c(SCC(=O)N/N=C/c3ccccc3)cc(C)nc12 | 94 | 95 | 97 | 99 | 96 | 99
CN(/N=C/c1ccco1)C1=NS(=O)(=O)c2ccccc21 | 76* | 80 | 73* | 71* | 64* | 85
O=C(/C=C/c1ccccc1)NC1CCCc2ccccc21 (centres undefined) | 97 | 97 | 95 | 99 | 100 | 90
Cc1sc2ncnc(Sc3ccccc3C(=O)O)c2c1C | 124*[activator] | 132*[activator] | 134*[activator] | 137*[activator] | 145*[activator] | 122*[activator]
COc1cc(/C=C/c2ccc3cccc([N+](=O)[O-])c3n2)ccc1OCC(=O)O | 72* | 85 | 69* | 70* | 80 | 95
CCOc1ccc2ccccc2c1/C=N/n1cncn1 | 100 | 104 | 102 | 115 | 130*[activator] | 98
COc1cccc(/C=N/Nc2nn3cnnc3c3ccccc23)c1O | 59* | 70* | 60* | 58* | 70* | 77*
Cc1cc(C)c2nc(NNC(=O)c3cc(=O)c4ccccc4o3)sc2c1 | 82 | 71* | 79* | 77* | 80 | 96
S=C(Nc1ccc(Oc2ccccc2)cc1)NC1CCCCC1 | 107 | 107 | 115 | 115 | 141*[activator] | 104
O=C(CN1C(=O)C(=O)N(C2CCCC2)C1=O)Nc1ccc(N2CCOCC2)cc1 | 95 | 95 | 96 | 98 | 101 | 96
Cc1ccc(C(=O)Nc2ccnc(-c3cccnc3)n2)cc1 | 94 | 94 | 94 | 94 | 89 | 92
S=C(Nc1ccc(Oc2ccccc2)cc1)NC1CCCCCC1 | 100 | 100 | 96 | 79* | 109 | 101
COc1ccc(Nc2nc(-c3c(C)nc4ncccn34)cs2)cc1 | 77* | 83 | 76* | 76* | 65* | 84
CCOC(=O)/C=C1\SCC(=O)N1CCOc1cccc(Br)c1 | 62* | 84 | 79* | 83 | 86 | 73*
S=C(NCCc1ccccc1)N1CCn2cccc2C1c1cccnc1 (centres undefined) | 81 | 77* | 80 | 78* | 78* | 86
COc1cccc(Nc2ncc(C(=O)O)c3ccccc23)c1 | 104 | 100 | 102 | 105 | 102 | 95

Source: PubChem (NMMLSC)
